Consider five molecules from PubChem BioAssay (Tox21).

A short description of test [1]: qHTS assay to identify small molecule agonists of the hypoxia (HIF-1) signaling pathway - cell viability counter screen (AID 1224844; calls by dose curve; further: nearly all actives have a fitted effect of over 50% in size; further: potency means the concentration at half of the fitted maximal effect). A digest of the protocol: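 HRE-bla ME-180 cells in medium with 0.5% dialyzed FBS were preincubated 5 hrs at 37C, exposed to compounds for 17 hrs, then viability was read as CellTiter-Glo luminescence after 30 min at room temperature, in the reporter wells.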
A general note: Quantitative high-throughput screening tests each substance at several concentrations.

Test [2] can be described thus: qHTS assay to identify small molecule agonists of the hypoxia (HIF-1) signaling pathway (AID 1224846; active means well fitted activation curve with a large enough effect in the signal ratio in the repeat runs, not every such curve was filed as active; the % refers to the signal ratio). Put shortly:
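HRE-bla ME-180 cells (beta-lactamase reporter under hypoxia response element) were plated at 2,000 cells/well in medium with 0.5% dialyzed FBS, rested 5 hrs, then given compounds in DMSO for 17 hrs at 37C, 5% CO2. Reporter induction was read with CCF4-AM FRET substrate.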

The nature of test [3]: qHTS assay to identify small molecule agonists of H2AX - cell viability counter screen (AID 1224847; calls by dose curve; further: top concentration of the series differs between compounds; nearly all actives have a fitted effect of over 30% in size). Put shortly:
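After overnight plating of 1000 CHO-K1 cells per well, a 15-concentration compound series was applied for 3 hr at 37C. Luminescence from CellTiter-Glo, read following 30 min at room temperature, reflected cell viability.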

The nature of test [4]: qHTS assay to identify small molecule agonists of the estrogen related receptor (ERR) signaling pathway from Tox21 library (AID 1224849; calls by dose curve; further: nearly all actives have a fitted effect of over 15% in size). As to conditions: ERR reporter cell line, ONE-Glo luciferase, 18 h. A digest of the protocol: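 ERR reporter cell line (NTP) seeded, rested 6 h at 37 C/5% CO2, then pinned with Tox21 compounds in DMSO. After 18 h at 37 C, ONE-Glo luciferase luminescence was read following 30 min at room temperature.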

The nature of test [5]: qHTS RealTime-Glo MT Cell Viability Assay in HepG2 cells - 24 hour (AID 1224867). Further: nearly all actives have a fitted effect of over 50% in size. Further: potency means the concentration at half of the fitted maximal effect. Put shortly:
(§1)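 HepG2 cells (600/well) were dispensed with RealTime-Glo reagents, incubated 5 h at 37 °C, then treated with compounds in DMSO for up to 40 h. Nonlytic NanoLuc luminescence reflecting viable cells was read at each stated time point.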

Test [6] in a line: qHTS RealTime-Glo MT Cell Viability Assay in HEK293 cells - 32 hour (AID 1224868). Further: nearly all actives have a fitted effect of over 50% in size. Further: potency means the concentration at half of the fitted maximal effect. Put shortly:
(§2)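 HEK293 cells seeded with NanoLuc/prosubstrate reagent, rested 5 h at 37 C, then dosed and kept at 37 C up to 40 h. Nonlytic real-time luminescence from viable cells read at 0, 8, 16, 24, 32 and 40 h.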

Test [7] can be described thus: A CellTox Green Cytotoxicity Assay to monitor cytotoxicity in HEK293 cells - 0 hour (AID 1224869). Further: nearly all actives have a fitted effect of over 50% in size. Put shortly: (§3)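 HEK293 cells premixed with CellTox Green dye were seeded at 600 cells/well and left 5 h at 37 C/5% CO2 before pin transfer of 23 nL compound in DMSO. Fluorescence from dye bound to dead-cell DNA was read during 40 h treatment.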
A short description of test [8]: qHTS RealTime-Glo MT Cell Viability Assay in HepG2 cells - 40 hour (AID 1224870). Further: nearly all actives have a fitted effect of over 50% in size. Further: potency means the concentration at half of the fitted maximal effect. Put shortly:
(§4)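 HepG2 cells (600/well) mixed with RealTime-Glo MT reagent, settled 5 h at 37 C/5% CO2 before compound addition. Nonlytic NanoLuc luminescence from viable-cell prosubstrate reduction read repeatedly during 40 h treatment at 37 C.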

Test [9] in a line: A CellTox Green Cytotoxicity Assay to monitor cytotoxicity in HEK293 cells - 40 hour (AID 1224871). Further: nearly all actives have a fitted effect of over 45% in size. Further: potency means the concentration at half of the fitted maximal effect. Put shortly: as §3
Test [10] can be described thus: qHTS RealTime-Glo MT Cell Viability Assay in HEK293 cells - 16 hour (AID 1224872). Further: nearly all actives have a fitted effect of over 50% in size. Further: potency means the concentration at half of the fitted maximal effect. Put shortly:
as §2

Test [11] in a line: qHTS RealTime-Glo MT Cell Viability Assay in HepG2 cells - 8 hour (AID 1224873). Further: nearly all actives have a fitted effect of over 55% in size. Further: potency means the concentration at half of the fitted maximal effect. Put shortly: as §4
Test [12] can be described thus: qHTS RealTime-Glo MT Cell Viability Assay in HEK293 cells - 40 hour (AID 1224874). Further: nearly all actives have a fitted effect of over 50% in size. Further: potency means the concentration at half of the fitted maximal effect. Particulars: RealTime-Glo luminescence; max response: stronger effect = lower value. A digest of the protocol: (§5)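 HEK293 cells mixed with RealTime-Glo reagents (NanoLuc plus cell-permeant prosubstrate) at 600 cells/well, preincubated 5 h at 37 C/5% CO2, then given 23 nL compound in DMSO. Nonlytic luminescence from viable cells was read at 0, 8, 16, 24, 32 and 40 h.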

Test [13] in a line: A CellTox Green Cytotoxicity Assay to monitor cytotoxicity in HEK293 cells - 24 hour (AID 1224875). Further: nearly all actives have a fitted effect of over 45% in size. A digest of the protocol:
as §3

Test [14] can be described thus: A CellTox Green Cytotoxicity Assay to monitor cytotoxicity in HepG2 cells - 16 hour (AID 1224876). Further: nearly all actives have a fitted effect of over 45% in size. A digest of the protocol:
(§6)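 HepG2 cells were seeded together with the CellTox Green dye at 600 cells/well, left 5 h at 37 C/5% CO2, then given compounds in DMSO. Fluorescence from dye bound to dead-cell DNA was read repeatedly over 40 h of treatment at 37 C.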

Test [15] can be described thus: A CellTox Green Cytotoxicity Assay to monitor cytotoxicity in HepG2 cells - 24 hour (AID 1224878). Further: nearly all actives have a fitted effect of over 45% in size. A digest of the protocol: as §6
Test [16] in a line: A CellTox Green Cytotoxicity Assay to monitor cytotoxicity in HepG2 cells - 40 hour (AID 1224879). Further: nearly all actives have a fitted effect of over 40% in size. A digest of the protocol:
as §6

Test [17] in a line: qHTS RealTime-Glo MT Cell Viability Assay in HEK293 cells - 0 hour (AID 1224880). A digest of the protocol: as §5
The nature of test [18]: qHTS assay to identify small molecule agonists of H2AX (AID 1224845; active means well fitted activation curve with a large enough effect in the signal ratio in the repeat runs, not every such curve was filed as active; the % refers to the signal ratio). A digest of the protocol: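 Wild-type CHO-K1 cells, plated overnight, exposed 3hr at 37C to 15 concentrations (0.76% DMSO final). Lysed, then HTRF anti-pH2AX (S139) cryptate and anti-H2AX-d2 antibodies, 24 hr room temperature; 665/620 nm emission read.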
Test [19] is described as follows: qHTS RealTime-Glo MT Cell Viability Assay in HepG2 cells - 32 hour (AID 1224877). Further: nearly all actives have a fitted effect of over 55% in size. A digest of the protocol:
as §1

Values joined by “and” are separate entries in the source; they are usually repeats but may differ in a detail not shown here. Equal entries are not always repeated. Inconclusive results are not listed. The source holds several records for some structures; these can differ, active in one and inactive in another. Active and inactive are the calls of the source. Unless noted, the call rests on the fitted dose curve; in most records, active means well fitted curve in the direction sought with a large enough effect in the repeat runs; inconclusive means weak or mixed curves; inactive means no such curve, though single readings can be large; an effect the other way counts as inactive or inconclusive.
On the % scale 0 is the no-effect control and ±100 the full control effect.

Consider `O=S1(=O)OC(c2ccc(O)cc2)(c2ccc(O)cc2)c2ccccc21`, for which the Potency entry in [1], in test [3], in test [6], in [7], in test [9] and in test [10] was “inactive” throughout. Moreover, the Potency entry in [13], in [14], in test [15], in test [16] and in [17] was “inactive” in each case. Moreover, in [2], the outcome was inactive. Besides, the activity change, positive = activation in test [4] (at 42.5 µM (top of the series)) was -3.19% (inactive); in [4] (at 92.4 µM (top of the series)), -32% (inactive) and -12.4% (inactive). Further, the Potency in [5] is 49 µM (active) and inactive; in [8], 49 µM (active) and inactive; in test [11] it was 49 µM (active) and inactive. The max response in [12] was -23.8% (inactive).

For `CCCCNC(=O)NS(=O)(=O)c1ccc(C)cc1`, the Potency entry in [1], in [18], in test [3], in test [5], in [6] and in [7] was “inactive” in each case. Further, the Potency result in test [8], in test [10], in test [11], in [13], in test [14] and in test [15] was “inactive” each time. Also, the Potency entry in test [16] and in [17] was “inactive” each time. Also, the activity change, positive = activation was 4.14% (inactive) in test [4] (at 42.5 µM (top of the series)); -14.4% (inactive) and 0.897% (inactive) in test [4] (at 92.4 µM (top of the series)). Also, the max response in test [12] is -2.16% (inactive) and 5.08% (inactive) and 4.55% (inactive).

For the molecule `C1=CC2C3C=CC(C3)C2C1` (stereo not given), the Potency result in test [18], in test [5], in test [6], in test [8], in test [10] and in test [11] was “inactive” throughout. Besides, the Potency result in [14], in [19], in test [15], in [16] and in [17] was “inactive” in each case. Also, the molecule was classed as inactive in test [2]. The activity change, positive = activation in test [4] (at 92.4 µM (top of the series)) was -1.35% (inactive). The max response in [12] is 0.978% (inactive).

On to `CC1(C)O[C@@H]2C[C@H]3[C@@H]4CCC5=CC(=O)C=C[C@]5(C)[C@@]4(F)[C@@H](O)C[C@]3(C)[C@]2(C(=O)CO)O1`, for which the Potency entry in [1], in [18], in test [3], in [5], in [6] and in [7] was “inactive” in each case. The Potency entry in test [8], in test [10], in [11], in [14], in test [19] and in test [15] was “inactive” each time. For the same molecule, the Potency entry in test [16] and in test [17] was “inactive” throughout. For the same molecule, the call in test [2] was inactive. Besides, the activity change, positive = activation in test [4] (at 42.5 µM (top of the series)) is -6.5% (inactive); in test [4] (at 92.4 µM (top of the series)) it was -23.9% (inactive) and -13.8% (inactive). Further, the Potency result in test [9] is “inactive and 9.52 µM (active)”. Besides, the max response in [12] is -22.1% (inactive) and -11.6% (inactive) and -2.14% (inactive).

Regarding `CCN(Cc1c(F)cccc1Cl)c1c([N+](=O)[O-])cc(C(F)(F)F)cc1[N+](=O)[O-]`, the Potency is 21.9 µM (active) in test [1], 49 µM (active) in test [6], 27.5 µM (active) in test [10] and 54.9 µM (active) in test [12]. In addition, the Potency result in test [18], in [5], in [7], in [8], in [9] and in test [13] was “inactive” in each case. The Potency entry in test [14], in test [19], in test [15], in test [16] and in test [17] was “inactive” throughout. For the same molecule, the call in test [2] was inactive. The activity change, positive = activation in test [4] (at 92.4 µM (top of the series)) was -20.2% (inactive).
